Compound activity from PubChem BioAssay.
IDH1 R132H inh = blocks human mutant IDH1 R132H enzyme | O75874 | IDH1-R132H enzyme, NADPH consumption, diaphorase/resazurin fluorescence | Potency, µM (top dose mostly 76.6 µM), inactives show top-dose activity change, negative = inhibition, actives largely listed as inhibitors | hit rate 0.093% among 390,000; further: nearly all actives have a fitted effect of over 65% in size
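IDH1-R132H (0.5 ug/mL dispensed) in pH 7.5 Tris buffer was preincubated 30 min with compound, then given a substrate mix of 0.016 mM NADPH and 2 mM alpha-KG for 80 min at room temperature; remaining NADPH was read by diaphorase/resazurin fluorescence.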
Sfp PPTase inh = inhibitors of Bacillus subtilis Sfp phosphopantetheinyl transferase; Q9F4F7; Biochemical Sfp PPTase activity, qHTS; Potency, µM, inactives show largest response in the series, negative = inhibition, most hits filed as inhibitors; hit rate 3.5% among 310,000; AID 1490;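 further: the enzyme is Sfp with the accession as filed and its product quenches rhodamine fluorescence; 0% = enzyme reaction without inhibitor and -100% = no enzyme wells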
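After 15 min at room temperature with compound, 15 nM Sfp received 5 uM rhodamine-CoA plus 12.5 uM BHQ-2-ybbR (50 mM Hepes pH 7.6, 10 mM MgCl2). Rate came from the fluorescence difference over 30 min, ex 525/em 598 nm.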
VDR inhibitor = vitamin D3 receptor (human) inhibition | VDR-SRC2-3 peptide fluorescence polarization, 2 h | Potency, µM, for inactives: max response, negative = inhibition, usual class: inhibitors | hit rate 0.93% among 400,000 | P11473
Target sequence (P11473 whole entry, looked up): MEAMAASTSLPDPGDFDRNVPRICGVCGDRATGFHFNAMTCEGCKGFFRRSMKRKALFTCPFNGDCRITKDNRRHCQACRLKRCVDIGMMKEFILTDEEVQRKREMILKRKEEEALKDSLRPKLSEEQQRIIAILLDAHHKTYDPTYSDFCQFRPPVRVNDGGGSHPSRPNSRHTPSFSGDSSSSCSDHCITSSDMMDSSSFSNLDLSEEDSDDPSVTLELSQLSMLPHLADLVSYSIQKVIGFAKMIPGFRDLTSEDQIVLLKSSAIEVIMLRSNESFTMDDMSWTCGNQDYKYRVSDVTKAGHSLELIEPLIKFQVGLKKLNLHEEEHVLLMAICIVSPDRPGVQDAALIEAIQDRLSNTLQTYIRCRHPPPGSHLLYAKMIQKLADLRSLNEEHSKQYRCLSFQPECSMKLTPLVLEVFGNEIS
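Fluorescence polarization assay measuring small-molecule disruption of VDR binding to the coregulator peptide SRC2-3. Compounds were pin-transferred (23 nl) into the reagent mix and incubated 2 h at room temperature before reading.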
TrxR1 substrate = rat thioredoxin reductase 1 substrate activity; O89049; purified TrxR1 substrate turnover, NADPH consumption readout; Potency, µM (titrated, usually from 114 µM), for the others: at the highest dose activity change, negative = substrate turnover; hit rate 0.01% among 390,000; AID 588456; further: nearly all actives have a fitted effect of over 50% in size
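Rat TrxR1, dispensed at 90 nM, was prereduced with 400 uM NADPH (final) for 5 min at ~22 deg C, then incubated with compound 15 min before 400 uM selenite. A first-read NADPH fluorescence drop versus no-compound background flagged substrates.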
rTrxR1 inhibitor = inhibitors of rat thioredoxin reductase 1. O89049. recombinant rTrxR1, NADPH fluorescence consumption, selenite substrate. Potency, µM (doses to about 114 µM), inactives show at the top dose activity change, negative = inhibition, hits mostly inhibitors. hit rate 1% among 390,000. AID 588453; further: nearly all actives have a fitted effect of over 65% in size
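Rat TrxR1 (90 nM in the dispensed reagent) was pre-reduced with 400 uM NADPH for 5 min at room temperature, then incubated with compound for 15 min. After 400 uM selenite was added, NADPH fluorescence (Ex 340/Em 450 nm) was followed for 8 min.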
PLK1 PBD inh = inhibitors of human PLK1 polo-box domain binding. Plk1 PBD binding of FITC phosphopeptide, fluorescence polarization. P53350. hit rate 2.8% among 360,000. Potency, µM, inactives show max response, negative = inhibition, hits mostly inhibitors; further: series mostly up to about 57 µM; nearly all actives have a fitted effect of over 65% in size
Starred values were filed as active, the others as inactive; ? = inconclusive; / = no result given; ! = not active in a repeat; [ ] = remark or other dose. Shown are actives, neighbours in structure and some others; about 5.2% of the full set was active somewhere. The call rests on the fitted dose curve; in most records, active means well fitted curve in the direction sought with a large enough effect; inconclusive means small, poorly fitted or top-dose-only effect, or another doubt; inactive means no such curve, though single readings can be large; an effect the other way counts as inactive or inconclusive. Unless noted, on the % scale 0 is the no-effect control and ±100 the full control effect; potency means the concentration at half of the fitted maximal effect.

SMILES | IDH1 R132H inh | Sfp PPTase inh | VDR inhibitor | TrxR1 substrate | rTrxR1 inhibitor | PLK1 PBD inh
Cc1nnc(NC(=O)CSc2nnc(-c3ccoc3C)n2CC(C)C)s1 | 0% | ? | ? | 3% | 3% | 27µM*
C#CCOCCOCCOCCNc1nc(N2CCN(C(=O)C([C@@H](C)O)n3cc([C@@H](N)CCCCN)nn3)CC2)nc(N2CCN(C(=O)[C@H](CCC(=O)O)n3cc([C@@H](N)[C@H](C)CC)nn3)CC2)n1 (stereo partly drawn) | 14% | / | 1% | 4% | -10% | 3%
COC(=O)N1C(=O)[C@@](c2ccccc2)(C(C)C)N1C(=O)OC | -1% | 4% | -26% | -1% | 18µM* | ?
CCOC(=O)C1=C(C)N(c2ccccc2)C(=O)/C1=C\c1ccco1 | -1% | 56µM* | -26% | -12% | ? | -3%
Fc1ccc(F)c(C2=NNC(=NCC3CCCO3)SC2)c1 (stereo not drawn) | 2% | 45µM* | -28% | 6% | 3% | -27%
C[C@@]12C=Cc3occc3[C@H]1CC[C@@]13C[C@@H](CC[C@H]12)[C@@](O)(CO)C3 | / | -17% | ? | / | / | /
COCCC(=O)N1CCC(n2nccc2NC(=O)c2ccccc2C)CC1 | -2% | 25% | ? | -5% | -1% | 21µM*
COc1cccc(C(=O)NCc2nnc(SCC(=O)Nc3nccs3)n2-c2ccccc2)c1 | -6% | 18% | -21% | 1%[57.1 µM] | -2%[57.1 µM] | -5%
CC(O)CCCCn1c(=O)c2c(ncn2C)n(C)c1=O (stereo not drawn) | / | 20% | 0% | / | / | /
C[C@@H]1C(=O)CC2C(C)(C)CCC[C@]2(C)[C@@]1(O)CCc1ccoc1 (stereo partly drawn) | / | -16% | 0% | / | / | /
CC(SCc1nc2sc3c(c2c(=O)[nH]1)CCCC3)C(=O)Nc1ccccn1 (stereo not drawn) | 4% | / | -11% | 11% | ? | ?
COc1ccc(NC(=O)C(CC(=O)O)Cc2ccccc2)cc1 (stereo not drawn) | 1% | -6% | -12% | 0%[57.1 µM] | 5%[57.1 µM] | -8%
O=C(O)/C=C/C(=O)Nc1ccc(N2CCOCC2)nc1N1CCOCC1 | 0% | 10µM* | -27% | -4% | 16µM* | ?
CCCCN(C(=O)Cn1ncc(Cl)c(Cl)c1=O)c1c(N)n(CC(C)C)c(=O)[nH]c1=O | -5% | -2% | ? | -12% | 56µM* | ?
CNc1nc(-c2ccoc2)nc2ccccc12 | / | 9% | ? | / | / | /
Cc1cc(Cl)ccc1NC(=S)NCc1ccc(F)cc1 | -6% | 16% | -10% | -5%[57.1 µM] | -2%[57.1 µM] | -14%
CN(C(=O)c1ccno1)c1nnc(-c2cnccn2)s1 | 5% | 50µM* | 11% | 0%[57.1 µM] | 8%[57.1 µM] | -5%
c1ccc2[nH]c(-c3ccnc4ccccc34)nc2c1 | 8% | 79µM*! | 1% | 54%[57.1 µM] | 8%[57.1 µM] | -1%
COC(=O)C1(C(=O)OC)C[C@H](c2ccc(OC)cc2)N(Cc2ccccc2OC)[C@@H]1c1cccs1 | / | / | / | / | / | 0%
O=C(O)CSc1nnc(-c2ccc(S(=O)(=O)N3CCCC3)cc2)n1Cc1ccco1 | -1% | 32µM* | 6% | 4% | 12% | -9%
O=C(O)[C@H](Cc1ccccc1)N1C(=O)c2c(Cl)c(Cl)c(Cl)c(Cl)c2C1=O | -4% | 6% | ? | 2% | 13% | 27µM*
CN=C1C=CC(=C(c2ccc(N(C)C)cc2)c2ccc(N(C)C)cc2)C=C1 | / | 45µM* | 40µM* | / | / | /
O=C1NC(=S)NC(=O)C1=Cc1ccccc1C(=O)O | 0% | / | ? | -8%[57.1 µM] | -19%[57.1 µM] | 24µM*
COc1ccc(C(C(=O)c2ccccc2)c2ccccc2)cc1 (stereo not drawn) | / | / | / | / | / | 2%
CCOc1ccc(NC(=O)NCc2cccnc2)cc1 | 0% | 6% | -13% | -7% | -1% | 27µM*
SMILES | IDH1 R132H inh | Sfp PPTase inh | VDR inhibitor | TrxR1 substrate | rTrxR1 inhibitor | PLK1 PBD inh
O=C(NNc1nc2c(F)cccc2s1)C1COc2ccccc2O1 (stereo not drawn) | -6% | 1% | -13% | -2% | 5% | -1%
CN(C)/N=C/c1ccc(/C=N/NC(N)=S)o1 | -4% | 45µM* | -12% | -5% | -13% | -2%
CCOC(=O)CC1=NN(c2ccccc2)C(=O)/C1=C\c1ccc(OC)cc1OC | 11% | -17% | 50µM* | -2%[57.1 µM] | -23%[57.1 µM] | 2.7µM*
CC(C)(C)OC(=O)NC(CC(=O)OCc1ccccc1)C(=O)O (stereo not drawn) | 7% | 16% | -6% | 0% | 11% | -12%
CN(CC(=O)Nc1ccc(N2CCOCC2)cc1)Cc1c(O)ccc2ccccc12 | 7% | ? | 28µM* | 13%[57.1 µM] | 4µM* | 4.7µM*
CCOc1ncccc1C(=O)OCC(=O)NCCCc1ccccc1 | 1% | / | 5% | -4% | 0% | -1%
N#Cc1cccc(C(=O)C(=O)N2CCN(C(=O)OCc3ccccc3)CC2)c1 | / | / | / | / | / | 4%
CCc1ccc(CNC(=O)C2CCN(S(=O)(=O)N3CCCC3)CC2)cc1 | 0% | 7% | -2% | -10% | -5% | -9%
Nc1sc2c(c1C(=O)c1ccc(Cl)cc1)CCCC2 | / | 10% | 45µM* | / | / | /
COC(=O)/C=C1/SC(=NC(=O)c2ccc(Cl)cc2)NC1=O | 9% | / | ? | -3% | 3% | 34µM*
COC(=O)c1ccc(-c2ccc(C(c3c(C)[nH][nH]c3=O)c3c(C)[nH][nH]c3=O)o2)cc1 | 5% | 50µM* | 35µM* | -23% | -20% | 12µM*
O=C(Cc1sc(Nc2ccccc2)nc1-c1ccccc1)NCc1ccccn1 | -5% | 14µM* | 8% | 5%[57.1 µM] | -26% | -18%
O=Cc1c(Sc2ccccc2)nc2ccccn2c1=O | 1% | 12% | -30% | 9%[57.1 µM] | -16%[57.1 µM] | 3.4µM*
Cc1c(C(=O)NCc2ccccc2Cl)sc2nc[nH]c(=O)c12 | -5% | / | 16% | 1%[57.1 µM] | 17%[57.1 µM] | /
Cc1ccc(C)c2[nH]c(=O)c(C(c3nnnn3Cc3ccco3)N3CCc4ccccc4C3)cc12 (stereo not drawn) | -5% | 20µM* | 18% | -3%[11.4 µM] | 4%[11.4 µM] | -24%
COC(=S)N/C(=N\S(=O)(=O)c1ccc(Cl)cc1)c1ccccc1 | -12% | 22µM* | 89µM* | -6% | -16% | 24µM*
COc1ccc(CNCCc2ccccc2)cc1OCC(N)=O | 7% | 18% | 1% | -2% | ? | -2%
COc1ccccc1N1CCN(C(=O)/C=C/c2cccc([N+](=O)[O-])c2)CC1 | -1% | -1% | 1% | 7%[11.4 µM] | 14%[11.4 µM] | -13%
